Reference: PubChem BioAssay (Tox21)
The source made the active and inactive calls. Calls come from the whole dose curve; as a rule, active = well fitted curve in the direction sought with a large enough effect in the repeat runs; inconclusive = weak or mixed curves; inactive = flat fitted curve, though single readings scatter.

assay: qHTS assay to test for compound auto fluorescence at 460 nm (blue) in HEK293 cells (AID 720678); conditions: blue autofluorescence 405/460 nm; series mostly up to 91.3 µM; fluorescence, % of triamterene: at the top concentration
Source text: National Center for Advancing Translational Sciences [NCATS]
NIH Chemical Genomics Center [NCGC]
U.S. Environmental Protection Agency [EPA]
National Institutes of Environmental Health Sciences [NIEHS]
National Toxicology Program [NTP]
U.S. Food and Drug Administration [FDA]
Compound auto fluorescence often interferes with screening of the compound library against various biological targets and signaling pathways. Some of these compounds may have fluorophoric properties. Such properties may interfere with the assay outputs resulting in false positives and/or negatives. To decrease such complications and ensure the compound activities are relevant in terms of biological response, the Tox21 10K compound library was screened for auto fluorescence.
From the fluorophores used as reporter signals in our screening assays, the auto fluorescence equivalencies of compounds against three fluorophores have been evaluated: Triamterene, Fluorescein and Rose Bengal sodium for blue, green and red fluorescence, respectively. The fluorescence intensities were measured using Excitation/Emission wavelengths at 405/460nm, 485/535nm and 540/590nm for blue, green and red labels, respectively. This assay includes the blue fluorescence data.
Tox21 Assay Protocol Summary:
2,000 HEK293 cells in 5 uL of culture medium containing 10% dialyzed FBS per well were dispensed into black wall/clear bottom 1536-well plates using a Multidrop Combi Dispenser (Thermo Scientific). The assay plates were incubated for 4-5 hr at 37C to allow cell attachment to the well bottom, followed by the transfer of 23 nL compound or DMSO vehicle by a pintool work station (Kalypsys, San Diego, CA). After the assay plates were incubated overnight at 37C and 5% CO2, fluorescence intensities in the assay plates were measured by an Envision (PerkinElmer, Shelton, CT) plate reader using three labels for measuring blue, green and red fluorescence at […] 460, 535 and 590nm respectively.
% is set by controls: 0 for no effect and ±100 for the full control effect.

Compound | fluorescence, % of triamterene | outcome
CN1C(C)(C)CCCC1(C)C | -0.0501% [at 46 µM] (inactive) | –
CC(COC(C)(C)C)OCCCO (stereo not given) | -0.0328% (inactive) | –
On1nnc2ccccc21 | 0.114% (inactive) | –
COc1ccc(Br)c(C)c1 | -0.0894% (inactive) | –
NS(=O)(=O)c1ccc(NC(=O)CCC(=O)O)cc1 | 0.0483% [at 46 µM] (inactive) | –
COc1nccnc1NS(=O)(=O)c1ccc(N)cc1 | -0.384% [at 46 µM] (inactive) | –
Nc1nnc(-c2cccc(Cl)c2Cl)c(N)n1 | -0.285% [at 46 µM] (inactive) | –
NCCN1CCOCC1 | -0.0103% (inactive) | –
Cc1c(I)c(=O)n(-c2ccccc2)n1C | 0.0424% [at 46 µM] (inactive) | –
Nc1ccc2cc(S(=O)(=O)O)cc(O)c2c1 | 6.33% (inactive) | –
CC(=O)Nc1cccc(C)c1 | -0.165% (inactive) | –
CN=C(NC#N)Nc1ccc(C2=NNC(=O)CC2C)cc1 (stereo not given) | -0.0104% [at 46 µM] (inactive) | –
BrCCCCCBr | -0.0093% [at 95.7 µM] (inactive) | –
Cc1ccc2c(c1)OCC(=O)CO2 | 0.0514% (inactive) | –
Cc1cc(C(C)(C)C)c(O)c(C)c1CC1=NCCN1 | -0.313% [at 46 µM] (inactive) | –
CC(=O)Nc1ccc(S(=O)(=O)Cl)cc1 | 0.414% (inactive) | –
c1ccc2c(c1)ccc1c3ccccc3ccc21 | -0.0873% [at 46 µM] (inactive) | –
CCC(C=O)CC | -0.0154% (inactive) | –
Cc1ccccc1N=O | -0.116% [at 95.7 µM] (inactive) | –
CC(=O)c1sc(C)nc1C | -0.0308% (inactive) | –

Compound | fluorescence, % of triamterene | outcome
CC(C)CCCC(C)(C)O | 0.153% (inactive) | –
CC(=O)/C=C/C1C(C)=CCC(C)C1(C)C (stereo not given) | 0.225% (inactive) | –
CCCC(=O)C(C)=O | -0.0182% (inactive) | –
FC(F)(F)c1ccccc1-n1ccnc1 | -0.0189% [at 46 µM] (inactive) | –
C=C(C)C(=O)OCC(C)(C)COC(=O)C(=C)C | 0.0838% (inactive) | –
CCCCCCCCCCl | -0.108% (inactive) | –
CC(=O)N[C@@H](CCC(=O)O)C(=O)O | 0.0284% [at 46 µM] (inactive) | –
COc1ccc(-c2cc(=O)c3c(O)cc(O[C@@H]4O[C@H](CO[C@@H]5O[C@@H](C)[C@H](O)[C@@H](O)[C@H]5O)[C@@H](O)[C@H](O)[C@H]4O)cc3o2)cc1O | -0.124% [at 46 µM] (inactive) | –
O=C(O)c1cc(Br)c(O)c(Br)c1 | -0.0653% (inactive) | –
COC(=O)c1ccccc1C(=O)c1ccc(OCCN2CCCCC2)cc1 | 0.168% [at 46 µM] (inactive) | –
CN(CCOc1ccc(NS(C)(=O)=O)cc1)CCc1ccc(NS(C)(=O)=O)cc1 | -0.0289% [at 46 µM] (inactive) | –
CO[C@@H]1[C@@H](OC(N)=O)[C@@H](O)[C@H](Oc2ccc3c(O)c(NC(=O)c4ccc(O)c(CC=C(C)C)c4)c(=O)oc3c2C)OC1(C)C | 0.0216% [at 18.6 µM] (inactive) | –
CCc1ccc(C=O)cc1 | 0.0536% (inactive) | –
O=C(c1ccc(O)cc1)c1ccc(O)c(O)c1O | 0.474% (inactive) | –
COCCOC(=O)C1=C(C)NC(C)=C(C(=O)OC(C)C)C1c1cccc([N+](=O)[O-])c1 (stereo not given) | -0.239% [at 46 µM] (inactive) | –
CC1=CCC(C(C)C)=CC1 | -0.216% (inactive) | –
OCCCCC(O)CO (stereo not given) | -0.0823% (inactive) | –
CC(CC=O)CCCC(C)(C)O (stereo not given) | – | inactive
NC(CO)C(=O)NNCc1ccc(O)c(O)c1O (stereo not given) | 0.561% [at 46 µM] (inactive) | –
CCCCOCCOC(=O)COc1nc(Cl)c(Cl)cc1Cl | 0.0127% (inactive) | –
